Each structure is given as a SMILES string. The campaign covered roughly 39,000 compounds. About 1,500 (3.8%) were called active. What follows is part of a selection rich in actives, with near analogues and random picks from the rest.

The test relates to HSkMC (human skeletal muscle cells). The test can be described thus: cytotoxicity call (relative viability < 0.9). The following applies: 10 µM.
For the molecule `CC(=O)N1Cc2cc(C(=O)NCC(F)(F)F)nc(-c3cccc(-c4cc5ccccc5o4)c3)c2[C@H]1CCO`, the cytotoxicity call was “inactive”.

On to `CNC(=O)N1CCC(C(N)=O)CC1`, for which the cytotoxicity call was “inactive”.

As to `C[C@@H]1CNC[C@H](C)N1`, the cytotoxicity call was “inactive”.

Consider `CCOC(=O)C1CCN(c2cn[nH]c(=O)n2)CC1`, for which the cytotoxicity call is “inactive”.

On to `COc1ccc(NC(=O)Nc2ccc3c(c2)[C@@H]2C[C@@H](CC(=O)NCc4ccncc4)O[C@H](CO)[C@@H]2O3)cc1`, for which the cytotoxicity call was “inactive”.

In the case of `C[C@H](CO)N1C[C@H](C)[C@H](CN(C)C(=O)Nc2ccc(C(F)(F)F)cc2)OCCCC[C@H](C)Oc2ccc(NC(=O)Nc3ccc(C(F)(F)F)cc3)cc2C1=O`, the cytotoxicity call was “active”.

As for `C[C@@H]1CN([C@H](C)CO)C(=O)c2cc(NC(=O)CCC(F)(F)F)ccc2O[C@@H](C)CCCCO[C@@H]1CN(C)Cc1ccc(Cl)c(Cl)c1`, the cytotoxicity call was “active”.

In the case of `COc1ccc2c3c(n(c2c1)C)[C@H](CO)N(C[C@]13CN(C1)S(=O)(=O)c1cn(cn1)C)C(=O)Nc1ccc(cc1)F`, the cytotoxicity call was “inactive”.

On to `C[C@@H]1CN([C@H](C)CO)C(=O)Cc2cc(NS(=O)(=O)c3ccc(Cl)cc3)ccc2O[C@H]1CN(C)Cc1ccc(C(F)(F)F)cc1`, for which the cytotoxicity call is “active”.

`C[C@@H]1CN([C@@H](C)CO)C(=O)c2cc(NC(=O)Cc3cn(C)c4ccccc34)ccc2O[C@H]1CN(C)Cc1ccc(Cl)c(Cl)c1`: the cytotoxicity call was “inactive”.

Regarding `CC(=O)n1cc([C@@H]2C=C(C(=O)N3CCN(Cc4ccccc4)CC3)O[C@H](OCc3ccc(CO)cc3)C2)c2ccccc21`, the cytotoxicity call is “inactive”.

Consider `C[C@@H]1CCCCO[C@H](CN(C)Cc2ccccc2)[C@H](C)CN([C@H](C)CO)C(=O)c2cc(NC(=O)Nc3ccc(C(F)(F)F)cc3)ccc2O1`, for which the cytotoxicity call is “active”.

For `C[C@H]1CN([C@@H](C)CO)C(=O)c2cc(NS(=O)(=O)c3cn(C)cn3)ccc2O[C@@H]1CN(C)C(=O)Nc1ccccc1`, the cytotoxicity call is “inactive”.

As for `C[C@@H]1CN([C@H](C)CO)C(=O)Cc2cc(NS(=O)(=O)c3ccc(F)cc3)ccc2O[C@@H]1CN(C)Cc1ccc(Cl)c(Cl)c1`, the cytotoxicity call was “active”.

On to `Cc1cc(-c2ccc(N=Nc3ccc4c(S(=O)(=O)[O-])cc(S(=O)(=O)[O-])c(N)c4c3O)c(C)c2)ccc1N=Nc1ccc2c(S(=O)(=O)[O-])cc(S(=O)(=O)[O-])c(N)c2c1O.[Na+].[Na+].[Na+].[Na+]`, for which the cytotoxicity call is “active”.

In the case of `C[C@@H]1CN([C@H](C)CO)C(=O)c2ccccc2-c2ccccc2CO[C@@H]1CN(C)C(=O)Nc1cccc(Cl)c1Cl`, the cytotoxicity call is “inactive”.

Turning to `C[C@H]1CN([C@@H](C)CO)C(=O)c2c(c3ccccc3n2C)-c2ccccc2CO[C@@H]1CN(C)C(=O)Nc1cccc(C(F)(F)F)c1`, the cytotoxicity call was “inactive”.

As for `C[C@@H]1CN([C@H](C)CO)C(=O)c2cc(NC(=O)Nc3ccc(C(F)(F)F)cc3)ccc2O[C@@H](C)CCCCO[C@@H]1CN(C)C(=O)Nc1cccc2ccccc12`, the cytotoxicity call was “inactive”.

On to `COc1ccc(S(=O)(=O)N(C)C[C@H]2Oc3ccc(NS(=O)(=O)c4ccc(F)cc4)cc3CC(=O)N([C@@H](C)CO)C[C@@H]2C)cc1`, for which the cytotoxicity call is “inactive”.

For the molecule `C[C@H]1CN([C@@H](C)CO)C(=O)Cc2cc(NC(=O)Nc3ccc4c(c3)OCO4)ccc2O[C@@H]1CN(C)Cc1ccc(Oc2ccccc2)cc1`, the cytotoxicity call was “inactive”.

`C[C@H](CO)N1C[C@H](C)[C@@H](CN(C)C(=O)Nc2ccc(C(F)(F)F)cc2)Oc2ccc(NC(=O)Cc3cn(C)c4ccccc34)cc2C1=O`: the cytotoxicity call was “inactive”.

`COCC(=O)Nc1ccc2c(c1)OC[C@@H](C)N(C(=O)Cc1cccnc1)C[C@@H](C)[C@@H](OC)CN(C)C2=O`: the cytotoxicity call was “inactive”.

With `COc1ccc(NC(=O)Nc2ccc3c(c2)CC(=O)N([C@@H](C)CO)C[C@H](C)[C@H](CN(C)Cc2ccc(-c4ccccc4)cc2)O3)cc1`, the cytotoxicity call is “inactive”.

`COc1ccc(S(=O)(=O)N(C)C[C@@H]2Oc3c(NS(=O)(=O)c4ccc(C)cc4)cccc3C(=O)N([C@@H](C)CO)C[C@H]2C)cc1`: the cytotoxicity call is “inactive”.

As for `C[C@@H]1CCCCO[C@@H](CN(C)C(=O)Nc2ccc3c(c2)OCO3)[C@@H](C)CN([C@H](C)CO)C(=O)c2cc(NC(=O)NC3CCCCC3)ccc2O1`, the cytotoxicity call is “inactive”.

As to `Cc1ccc(S(=O)(=O)Nc2ccc3c(c2)C(=O)N([C@H](C)CO)C[C@H](C)[C@@H](CN(C)Cc2ccc(C(F)(F)F)cc2)O3)cc1`, the cytotoxicity call is “inactive”.

In the case of `COc1ccc(NC(=O)N(C)C[C@H]2Oc3c(NC(=O)Nc4ccc(C(F)(F)F)cc4)cccc3C(=O)N([C@@H](C)CO)C[C@@H]2C)cc1`, the cytotoxicity call was “active”.

`C[C@H]1CN([C@@H](C)CO)C(=O)Cc2cc(NC(=O)Cn3cnnn3)ccc2O[C@@H]1CN(C)S(=O)(=O)c1ccc(Cl)cc1`: the cytotoxicity call was “inactive”.

In the case of `CS(=O)(=O)Nc1ccc2c(c1)[C@H]1C[C@H](CC(=O)NCc3ccc(-c4ccccc4)cc3)O[C@@H](CO)[C@H]1O2`, the cytotoxicity call was “inactive”.

For `C[C@@H]1CN([C@@H](C)CO)C(=O)c2cc(NC(=O)Nc3ccccc3)ccc2O[C@H]1CN(C)S(C)(=O)=O`, the cytotoxicity call is “inactive”.

With `CC(C)c1c(O)ccc2c1CC[C@H]1C(C)(C)CCC[C@]21C`, the cytotoxicity call was “active”.

Turning to `COc1ccc(CN(C)C[C@H]2Oc3ccc(NC(=O)Nc4ccc(C(F)(F)F)cc4)cc3CC(=O)N([C@H](C)CO)C[C@H]2C)cc1`, the cytotoxicity call is “active”.

In the case of `Cc1noc(C)c1NC(=O)Nc1ccc2c(c1)C(=O)N([C@@H](C)CO)C[C@@H](C)[C@@H](CN(C)C(=O)C1CCCCC1)OCCCC[C@@H](C)O2`, the cytotoxicity call was “inactive”.

Take `CC(C)CC#Cc1ccc2c(c1)O[C@@H](CN(C)C(=O)c1cnccn1)[C@@H](C)CN([C@@H](C)CO)S2(=O)=O`: the cytotoxicity call is “inactive”.

As for `COc1ccc(cc1)S(=O)(=O)N1CC[C@]2(CC1)CN([C@@H](CO)c1c2c2ccc(cc2n1C)OC)C(=O)CN(C)C`, the cytotoxicity call is “inactive”.

`Cc1noc(C)c1S(=O)(=O)Nc1ccc2c(c1)C(=O)N([C@@H](C)CO)C[C@H](C)[C@H](CN(C)Cc1ccc(Cl)c(Cl)c1)OCCCC[C@@H](C)O2`: the cytotoxicity call was “inactive”.

Turning to `C[C@@H]1CCCCO[C@@H](CN(C)S(=O)(=O)c2ccc(Cl)cc2)[C@@H](C)CN([C@H](C)CO)C(=O)c2cc(NC(=O)Nc3cccc4ccccc34)ccc2O1`, the cytotoxicity call was “inactive”.

On to `COc1ccccc1S(=O)(=O)N[C@H]1C=C[C@H](CC(=O)N2CCN(C)CC2)O[C@@H]1CO`, for which the cytotoxicity call is “inactive”.

For the molecule `Cc1ccc(S(=O)(=O)Nc2ccc3c(c2)C(=O)N([C@@H](C)CO)C[C@@H](C)[C@H](CN(C)Cc2ccc(C(F)(F)F)cc2)O3)cc1`, the cytotoxicity call is “inactive”.

Regarding `COc1cccc(NC(=O)N2C[C@@H](O)COC[C@H]3O[C@H](CC(=O)NCCCN4CCOCC4)CC[C@@H]32)c1`, the cytotoxicity call is “inactive”.

On to `C=CC[C@@H](CC(=O)N(CCO)Cc1ccccc1)C(=O)N[C@H](COC(=O)[C@@H](CC=C)CC(=O)OC(C)(C)C)Cc1c[nH]c2ccccc12`, for which the cytotoxicity call is “inactive”.

Consider `O=C(C[C@@H]1C[C@@H]2c3cc(NC(=O)C4CCOCC4)ccc3O[C@@H]2[C@@H](CO)O1)NCc1ccc2c(c1)OCO2`, for which the cytotoxicity call is “inactive”.

As for `COc1cccc(C(=O)Nc2ccc3c(c2)C(=O)N(C)[C@H]2CC[C@H](CC(=O)Nc4ccc5c(c4)CCCC5)O[C@@H]2CO3)c1`, the cytotoxicity call is “inactive”.

Take `C/C=C/COc1nc2c(c(=O)n(C)c(=O)n2C)n1C`: the cytotoxicity call was “inactive”.

In the case of `COc1ccc(NC(=O)N(C)C[C@@H]2Oc3ccc(NC(=O)CCCCCC(=O)Nc4ccccc4N)cc3C(=O)N([C@@H](C)CO)C[C@@H]2C)cc1`, the cytotoxicity call is “inactive”.

As to `C[C@H](CO)N1C[C@H](C)[C@@H](CN(C)S(=O)(=O)c2cccs2)Oc2c(NC(=O)c3cnccn3)cccc2C1=O`, the cytotoxicity call was “inactive”.

For `C[C@@H]1CN([C@@H](C)CO)C(=O)c2cc(NS(=O)(=O)c3cccs3)ccc2O[C@@H]1CN(C)Cc1ccncc1`, the cytotoxicity call was “inactive”.

Values taken from the antibiotic and cytotoxicity screens of Wong et al. (2023).
